# Sfp PPTase inh = inhibitors of Bacillus subtilis Sfp phosphopantetheinyl transferase. Q9F4F7. Biochemical Sfp PPTase activity, qHTS. Potency, µM, inactives show largest response in the series, negative = inhibition, hits mostly inhibitors. 3.5% of 310,000 active;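 also: the enzyme is Sfp with the accession as filed and its product quenches rhodamine fluorescence; potency is read from the fitted curve at half-maximal effect; 0% = enzyme reaction without inhibitor and -100% = no enzyme wells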
#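 Step 1, compound plus 15 nM Sfp-PPTase, 15 min, room temperature. Step 2, add rhodamine-CoA (5 uM) and BHQ-2-YbbR (12.5 uM). Step 3, read 525/598 nm fluorescence at 0 and 30 min.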
# Tau fluor cs = counter-screen for tau fibril formation inhibitors. tau K18 P301L Alexa594 fluorescence, heparin fibrillization. Potency, µM (series often up to 57.7 µM), inactives show at the top dose activity change, negative = decrease. 0.93% of 280,000 active; also: potency is read from the fitted curve at half-maximal effect; nearly all actives have a fitted effect of over 55% in size
#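 Human K18 P301L tau (15 uM unlabeled plus 0.24 uM Alexa 594-labeled, final) in 100 mM sodium acetate pH 7 was mixed with compound and 20 uM heparin and incubated 6 hr at 37 C.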
# G9a block = blocks human histone lysine methyltransferase G9a; G9a H3K9 monomethylation, AlphaScreen, 2 h; Potency, µM (top dose mostly 102 µM), without a hit: at the top dose activity, negative = inhibition, actives largely listed as inhibitors; 8.8% of 350,000 active; AID 504332; also: potency is read from the fitted curve at half-maximal effect; nearly all actives have a fitted effect of over 75% in size
# Target sequence (Q96KQ7 913-1193 limits assumed): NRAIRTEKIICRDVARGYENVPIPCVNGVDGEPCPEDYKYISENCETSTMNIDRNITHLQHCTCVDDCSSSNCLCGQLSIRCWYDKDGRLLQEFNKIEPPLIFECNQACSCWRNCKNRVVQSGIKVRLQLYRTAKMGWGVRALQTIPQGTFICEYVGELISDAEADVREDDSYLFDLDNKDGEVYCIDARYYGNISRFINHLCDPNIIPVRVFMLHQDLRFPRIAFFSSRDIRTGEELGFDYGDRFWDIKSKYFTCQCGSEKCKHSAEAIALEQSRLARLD
#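 Using a bead-based AlphaScreen, monomethylated H3K9 product from 2 h room-temperature reactions (G9a 20 nM, peptide 500 nM, SAM 20 uM) was detected with 0.5 ug/mL rabbit anti-H3K9me1 antibody.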
# Tau fibril ThT = tau fibrillization inhibition (ThT binding); recombinant tau K18 P301L, heparin-induced fibrillization, ThT fluorescence; 2.1% of 270,000 active; AID 1460; P10636; Potency, µM (titrated, usually from 57.4 µM), for inactives: at the top dose activity, negative = inhibition, hits mostly inhibitors; also: potency is read from the fitted curve at half-maximal effect; nearly all actives have a fitted effect of over 55% in size
# Target sequence (P10636 561-689 P618L limits assumed): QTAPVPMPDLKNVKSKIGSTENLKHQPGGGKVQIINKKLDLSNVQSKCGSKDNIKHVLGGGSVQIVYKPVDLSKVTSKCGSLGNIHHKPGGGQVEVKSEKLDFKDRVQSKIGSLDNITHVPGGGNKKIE
#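 Using a mix of unlabeled (15 uM) and Alexa 594-labeled (0.24 uM) tau K18 P301L, heparin-triggered fibrillization over 6 hr at 37 C was scored by ThT fluorescence.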
# FBPA coupling cs = counter-screen for Giardia aldolase inhibitors: coupling enzyme system; coupling enzyme system counterscreen, AmpLite Red fluorescence; activity change, negative = inhibition, % at 58.2 µM, hits read low; 0.67% of 290,000 active; AID 2472; in the data active = activity change below about -30%
#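 Counterscreen of the coupled detection system alone, without aldolase: glyceraldehyde-3-phosphate coupling enzymes plus AmpLite Red readout. Compounds at 57.5 uM final, 10 min RT preincubation, 20 min RT reaction, fluorescence 525/598 nm.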
# Tau fibril FP = blocks human tau fibril formation measured by polarization. P10636. K18 P301L tau heparin fibrillization, Alexa594 FP, 6 h. Potency, µM (series often up to 57.7 µM), without a hit: at the highest dose activity, negative = inhibition, hits mostly inhibitors. 0.39% of 280,000 active. AID 1468; also: potency is read from the fitted curve at half-maximal effect; nearly all actives have a fitted effect of over 55% in size
#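 Human K18 P301L fragment (15 uM unlabeled plus 0.24 uM Alexa 594-labeled) in 100 mM sodium acetate pH 7 with compound, aggregation induced by 20 uM heparin for 6 hr at 37 C. ThT (30 uM) added for 1 hr, then Alexa 594 FP read.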
# An asterisk follows results filed as active; ? = inconclusive; / = no result shown; ! = a repeat was not active; [ ] = dose if it differs, or a comment. Compounds with a hit are over-represented: about 11% of the library has one in this group of screens. Unless noted, calls follow the shape of the dose curve; as a rule, active = well fitted curve in the direction sought with a large enough effect; inconclusive = small, poorly fitted or top-dose-only effect, or another doubt; inactive = no such curve, though single readings can be large; an effect the other way counts as inactive or inconclusive. Unless noted, % is scaled to controls: 0 for no effect and ±100 for the full control effect.
SMILES,Sfp PPTase inh,Tau fluor cs,G9a block,Tau fibril ThT,FBPA coupling cs,Tau fibril FP
CO/N=C(/C(=O)N[C@@H]1C(=O)N2C(C(=O)O)=CCS[C@H]12)c1cnc(N)s1,79µM*,/,/,/,-4,/
COc1c(C)cccc1C(=O)NC(=S)Nc1cccc2nsnc12,?,-27%,45µM*,25µM*,-9,?
NS(=O)(=O)c1ccc(NC(=O)c2cc(Cl)sc2Cl)cc1,18%,/,38%,/,/,/
Cc1ccc(N(CC(=O)Nc2ccc(Br)c(C)c2)S(=O)(=O)c2c(C)[nH]c(=O)[nH]c2=O)cc1,8%,/,/,/,/,/
Cc1cc(C)cc(NS(=O)(=O)c2ccc3[nH]cc(C(=O)NCCc4ccccc4)c(=O)c3c2)c1,/,?,-9%[59 µM],2%,/,?
COc1ccc(-n2c(Cc3cccn3C)nnc2SCC(=O)Nc2nccs2)cc1,-15%,-8%,?,-11%,-3,-8%
COC(=O)/C=C1/SC(=NC(=O)c2cccc([N+](=O)[O-])c2)NC1=O,-21%,/,20µM*,/,/,/
Cc1ccc(C)c(N2N=C(C(=O)Nc3ccccc3N3CCCC3)CCC2=O)c1,-5%,/,50µM*,/,/,/
Cc1ccc(C2NC(=O)c3sc(=S)n(-c4ccccc4)c3N2)cc1 (stereo not given),40µM*,-11%,?,-17%,3,-5%
Cc1c(CBr)[n+](=O)c2c(n1[O-])C(Br)CCC2Br (stereo not given),11µM*,-28%,7.9µM*,25µM*,-5,?
O=C(CNC(=O)c1cccc(F)c1)OCC(=O)N1CCCCC1,-6%,-3%,16µM*,-1%,-1,-9%
O=C(COC(=O)C1CC(=O)N(Cc2ccco2)C1)Nc1ccccc1[N+](=O)[O-] (stereo not given),/,/,-43%,/,/,/
COc1ccc2c(c1)CCN=C2Cc1ccc(OC)c(OC)c1,-5%,9%,4µM*,-5%,-7,7%
Cc1c(Cl)cccc1-n1ncc(C(=O)NCCN2CCN(C)CC2)c1C1CCN(C(=O)OC(C)(C)C)CC1,/,2%,-8%[59 µM],6%,/,3%
O=C(COc1cccc(Cl)c1)NNC(=S)Nc1ccccc1,-4%,7%,7.1µM*,7%,1,2%
COc1ccc(Br)cc1CN1CCSCC1,-8%,/,45µM*,/,1,/
COc1ccccc1-n1nnnc1SCC(=O)Nc1oc(C)c2c(C)n[nH]c(=O)c12,/,/,11µM*,/,/,/
Cc1ccc(C)c(N2N=C(C(=O)Nc3ccccc3N3CCOCC3)CCC2=O)c1,/,/,-11%[59 µM],/,/,/
O=C(Nc1ccccc1)c1ccc(-c2ccc(Br)cc2)o1,13%,?,?,?,-2,?
CCc1ccc2[nH]c(C(=O)Nc3ccc(F)cc3Br)cc2c1,56µM*,/,45µM*,/,3,/
C=CCn1c(Cc2cccs2)nnc1SCC(=O)c1cccc(Br)c1,-2%,-1%,32µM*,-8%,-2,-2%
CCc1ccc2nc(N(CCN(C)C)C(=O)c3ccc4ccccc4c3)sc2c1,?,/,79µM*,/,-3,/
CCOC(=O)c1cc(C)n(CCc2ccccc2)c1C,1%,-9%,13%[59 µM],-12%,-2,5%
Cc1nc(SCC(=O)Nc2ccc(Cl)cc2[N+](=O)[O-])nc(C)c1C,-63%,-22%,11µM*,-13%,1,4%
Cc1ccc(C)c(S(=O)(=O)Nc2ccc(O)c(Sc3ncn[nH]3)c2)c1,?,-23%,45µM*,/,-27,-5%
COc1ccc(/C=C2\Oc3cc(OCC(=O)N4CC(O)C[C@H]4C(=O)O)ccc3C2=O)cc1OC (stereo not given in full),4%,/,/,/,-1,/
Cc1ccc(CCNC(=O)c2cc3ccccn3n2)cc1,/,-8%,2%[59 µM],-17%,/,1%
Cc1cc(C)n(CC(O)Cn2ccc3ccccc32)n1 (stereo not given),2%,-3%,7%[59 µM],2%,-1,4%
COc1cc(NC(=O)CSc2ccc(-c3sc(-c4ccccc4)nc3C)nn2)cc(OC)c1,/,?,7%[59 µM],?,/,-12%

# Compound activity: PubChem, National Center for Advancing Translational Sciences (NCATS)
